Test results: PubChem BioAssay AID1159580 (chemical genetic matrix, 2015)
Hit rate of the full screen: of about 5,500 compounds, about 2,000 (36%) were called active. Inconclusive results (about 18%) are left out. No stated cut-off is given here; in the data, active means normalized growth mostly below about 0.91 (no sharp cut-off); inconclusive means no clear call, values can overlap the other calls; inactive means mostly above about 0.92. This is one part of the list.

Experiment: chemical genetic growth profiling, strain panel (AID 1159580);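 further: tested at 20 µM; growth read once vehicle control cultures reached saturation at 30 °C; 1 = growth at the plate median or of vehicle wells; lower values mean less growth of the strain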
Conditions: growth OD
[1] = S. cerevisiae deletion strains, locus YCL061C, strain MRC1, hits give low values
[2] = S. cerevisiae deletion strains, locus YHR030C, strain SLT2, hits give low values
[3] = S. cerevisiae deletion strains, locus YJL187C, strain SWE1, hits give low values

Measured: normalized growth

CC(=O)NS(=O)(=O)c1ccc(NC(=O)c2ccccc2C(=O)O)cc1
inactive: S. cerevisiae deletion strains, locus YAL021C, strain ccr4, hits give low values 1.01 | S. cerevisiae deletion strains, locus YAL026C, strain drs2, hits give low values 1.02 | S. cerevisiae deletion strains, locus YAL030W, strain snc1, hits give low values 1.02 | S. cerevisiae deletion strains, locus YBL061C, strain skt5, hits give low values 1.01 | S. cerevisiae deletion strains, locus YBR009C, strain hhf1, hits give low values 1.03 | S. cerevisiae deletion strains, locus YBR023C, strain chs3, hits give low values 1.02 | S. cerevisiae deletion strains, locus YBR171W, strain sec66, hits give low values 1.04 | S. cerevisiae deletion strains, locus YBR231C, strain swc5, hits give low values 1.01 | S. cerevisiae deletion strains, locus YBR279W, strain paf1, hits give low values 1.02 | S. cerevisiae deletion strains, locus YCL011C, strain gbp2, hits give low values 1.01 | S. cerevisiae deletion strains, locus YCL016C, strain dcc1, hits give low values 1.02 | [1] 1.02 | S. cerevisiae deletion strains, locus YCL069W, strain vba3, hits give low values 1.02 | S. cerevisiae deletion strains, locus YCR088W, strain abp1, hits give low values 1.01 | S. cerevisiae deletion strains, locus YDL005C, strain med2, hits give low values 1.02 | S. cerevisiae deletion strains, locus YDL040C, strain nat1, hits give low values 1.02 | S. cerevisiae deletion strains, locus YDR001C, strain nth1, hits give low values 1.01 | S. cerevisiae deletion strains, locus YDR069C, strain doa4, hits give low values 1.02 | S. cerevisiae deletion strains, locus YDR137W, strain rgp1, hits give low values 1.04 | S. cerevisiae deletion strains, locus YDR159W, strain sac3, hits give low values 1.04 | S. cerevisiae deletion strains, locus YDR195W, strain ref2 1.01 | S. cerevisiae deletion strains, locus YDR297W, strain sur2, hits give low values 1.01 | S. cerevisiae deletion strains, locus YDR334W, strain swr1, hits give low values 1.01 | S. cerevisiae deletion strains, locus YDR335W, strain msn5, hits give low values 1.01 | S. cerevisiae deletion strains, locus YDR392W, strain spt3, hits give low values 1.01 | S. cerevisiae deletion strains, locus YEL003W, strain gim4, hits give low values 1.01 | S. cerevisiae deletion strains, locus YEL037C, strain rad23, hits give low values 1.01 | S. cerevisiae deletion strains, locus YEL061C, strain CIN8 (second series), hits give low values 1.02 | S. cerevisiae deletion strains, locus YER015W, strain faa2, hits give low values 1.02 | S. cerevisiae deletion strains, locus YER016W, strain bim1, hits give low values 1.02 | S. cerevisiae deletion strains, locus YER111C, strain swi4, hits give low values 1.02 | S. cerevisiae deletion strains, locus YER155C, strain BEM2 (second series), hits give low values 1.05 | S. cerevisiae deletion strains, locus YFR010W, strain ubp6, hits give low values 1.02 | S. cerevisiae deletion strains, locus YGL167C, strain pmr1, hits give low values 1.02 | S. cerevisiae deletion strains, locus YGL173C, strain kem1, hits give low values 1.02 | S. cerevisiae deletion strains, locus YGL227W, strain vid30, hits give low values 1.02 | S. cerevisiae deletion strains, locus YGL240W, strain doc1, hits give low values 1.01 | S. cerevisiae deletion strains, locus YGL253W, strain hxk2, hits give low values 1.02 | S. cerevisiae deletion strains, locus YHR013C, strain ard1, hits give low values 1.02 | S. cerevisiae deletion strains, locus YHR027C, strain rpn1, hits give low values 1.02 | [2] 0.958 | S. cerevisiae deletion strains, locus YHR079C, strain IRE1, hits give low values 0.969 | S. cerevisiae deletion strains, locus YHR142W, strain chs7, hits give low values 1.04 | S. cerevisiae deletion strains, locus YJL092W, strain hpr5, hits give low values 1.01 | S. cerevisiae deletion strains, locus YJL095W, strain BCK1 (second series), hits give low values 1.02 | S. cerevisiae deletion strains, locus YJL095W, strain BCK1, hits give low values 0.972 | S. cerevisiae deletion strains, locus YJL115W, strain asf1, hits give low values 1.02 | S. cerevisiae deletion strains, locus YJL129C, strain trk1, hits give low values 1.03 | S. cerevisiae deletion strains, locus YJL154C, strain vps35, hits give low values 1.02 | S. cerevisiae deletion strains, locus YJL164C, strain tpk1, hits give low values 1.01 | S. cerevisiae deletion strains, locus YJL166W, strain qcr8, hits give low values 1.02 | [3] 1.01 | S. cerevisiae deletion strains, locus YJR066W, strain TOR1, hits give low values 0.949 | S. cerevisiae deletion strains, locus YKL160W, strain elf1, hits give low values 1.02 | S. cerevisiae deletion strains, locus YKR026C, strain gcn3, hits give low values 1 | S. cerevisiae deletion strains, locus YKR091W, strain srl3, hits give low values 1.01 | S. cerevisiae deletion strains, locus YLL001W, strain dnm1, hits give low values 1.01 | S. cerevisiae deletion strains, locus YLL026W, hits give low values 1.02 | S. cerevisiae deletion strains, locus YLL041C, strain sdh2, hits give low values 1.02 | S. cerevisiae deletion strains, locus YLR027C, strain aat2, hits give low values 1.02 | S. cerevisiae deletion strains, locus YLR113W, strain HOG1, hits give low values 0.976 | S. cerevisiae deletion strains, locus YLR221C, strain rsa3, hits give low values 1.02 | S. cerevisiae deletion strains, locus YLR258W, strain gsy2, hits give low values 1.01 | S. cerevisiae deletion strains, locus YLR262C, strain YPT6 (second series), hits give low values 1.03 | S. cerevisiae deletion strains, locus YLR320W, strain mms22, hits give low values 1.03 | S. cerevisiae deletion strains, locus YLR342W, strain FKS1, hits give low values 1.01 | S. cerevisiae deletion strains, locus YLR357W, strain rsc2, hits give low values 1.05 | S. cerevisiae deletion strains, locus YLR370C, strain arc18, hits give low values 1.02 | S. cerevisiae deletion strains, locus YLR384C, strain iki3, hits give low values 1.03 | S. cerevisiae deletion strains, locus YML120C, strain ndi1, hits give low values 1.01 | S. cerevisiae deletion strains, locus YMR058W, strain fet3, hits give low values 1.04 | S. cerevisiae deletion strains, locus YMR125W, strain sto1, hits give low values 1.03 | S. cerevisiae deletion strains, locus YMR129W, hits give low values 1.03 | S. cerevisiae deletion strains, locus YMR205C, strain PFK2, hits give low values 1.02 | S. cerevisiae deletion strains, locus YMR231W, strain pep5, hits give low values 1.02 | S. cerevisiae deletion strains, locus YNL071W, strain lat1, hits give low values 1.02 | S. cerevisiae deletion strains, locus YNL183C, strain NPR1, hits give low values 0.91 | S. cerevisiae deletion strains, locus YNL209W, strain ssb2, hits give low values 1.02 | S. cerevisiae deletion strains, locus YNL248C, strain rpa49, hits give low values 1.02 | S. cerevisiae deletion strains, locus YNL322C, strain KRE1 (second series), hits give low values 1.01 | S. cerevisiae deletion strains, locus YNR049C, strain mso1, hits give low values 1.01 | S. cerevisiae deletion strains, locus YOR001W, strain rrp6, hits give low values 1.02 | S. cerevisiae deletion strains, locus YOR070C, strain gyp1, hits give low values 1.01 | S. cerevisiae deletion strains, locus YOR080W, strain dia2, hits give low values 1.01 | S. cerevisiae deletion strains, locus YOR083W, strain WHI5, hits give low values 1.01 | S. cerevisiae deletion strains, locus YOR106W, strain vam3, hits give low values 1.03 | S. cerevisiae deletion strains, locus YOR231W, strain MKK1, hits give low values 0.953 | S. cerevisiae deletion strains, locus YOR265W, strain rbl2, hits give low values 1.03 | S. cerevisiae deletion strains, locus YOR270C, strain vph1, hits give low values 1.05 | S. cerevisiae deletion strains, locus YOR290C, strain snf2, hits give low values 1.04 | S. cerevisiae deletion strains, locus YPL051W, strain arl3, hits give low values 1.03 | S. cerevisiae deletion strains, locus YPL078C, strain atp4, hits give low values 1.02 | S. cerevisiae deletion strains, locus YPL106C, strain sse1, hits give low values 0.991 | S. cerevisiae deletion strains, locus YPL240C, strain hsp82, hits give low values 1.01 | S. cerevisiae deletion strains, locus YPL256C, strain CLN2, hits give low values 0.975

CNS(=O)(=O)c1cc(Br)ccc1S(=O)c1ccccc1C(=O)O (stereo not given)
inactive: S. cerevisiae deletion strains, locus YAL013W, strain DEP1, hits give low values 1 | S. cerevisiae deletion strains, locus YBR229C, strain ROT2, hits give low values 1 | [1] 1 | S. cerevisiae deletion strains, locus YDL101C, strain DUN1, hits give low values 1.05 | S. cerevisiae deletion strains, locus YDR150W, strain NUM1, hits give low values 1.01 | S. cerevisiae deletion strains, locus YEL061C, strain CIN8, hits give low values 1.02 | S. cerevisiae deletion strains, locus YGR078C, strain PAC10, hits give low values 1.01 | [2] 0.98 | S. cerevisiae deletion strains, locus YHR087W, strain rtc3, hits give low values 1.03 | [3] 1 | S. cerevisiae deletion strains, locus YJR043C, strain POL32, hits give low values 1 | S. cerevisiae deletion strains, locus YJR075W, strain HOC1, hits give low values 0.997 | S. cerevisiae deletion strains, locus YKL190W, strain CNB1, hits give low values 0.982 | S. cerevisiae deletion strains, locus YLR039C, strain RIC1, hits give low values 1.01 | S. cerevisiae deletion strains, locus YLR058C, strain SHM2 (second series), hits give low values 0.992 | S. cerevisiae deletion strains, locus YLR085C, strain ARP6, hits give low values 0.983 | S. cerevisiae deletion strains, locus YLR262C, strain YPT6, hits give low values 1.02 | S. cerevisiae deletion strains, locus YMR219W, strain ESC1, hits give low values 1.01 | S. cerevisiae deletion strains, locus YMR263W, strain SAP30, hits give low values 0.984 | S. cerevisiae deletion strains, locus YMR307W, strain GAS1, hits give low values 0.942 | S. cerevisiae deletion strains, locus YNL153C, strain GIM3, hits give low values 1.03 | S. cerevisiae deletion strains, locus YNL298W, strain CLA4 (second series), hits give low values 0.995 | S. cerevisiae deletion strains, locus YNL322C, strain KRE1, hits give low values 1.01 | S. cerevisiae deletion strains, locus YNR030W, strain Alg12, hits give low values 1.03 | S. cerevisiae deletion strains, locus YOL006C, strain TOP1, hits give low values 0.975 | S. cerevisiae deletion strains, locus YPL055C, strain LGE1, hits give low values 1.04 | S. cerevisiae deletion strains, locus YPL241C, strain CIN2, hits give low values 1.04 | S. cerevisiae deletion strains, locus YPR135W, strain CTF4, hits give low values 1.15 | S. cerevisiae strains, strain wild type, hits give low values 0.968
active: S. cerevisiae deletion strains, locus YML094W, strain GIM5, hits give low values 1.15 [resistant]
